Among all 110,000 compounds or so, about 230 (0.21%) showed an effect of 50% or more. The sample as a whole holds a higher share of strong results than the screen did.
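Further: 30 min substrate incubation versus DMSO and 10 µM JCP410 controls.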

DPAP1, sequence (Q8IIJ9 whole entry, looked up): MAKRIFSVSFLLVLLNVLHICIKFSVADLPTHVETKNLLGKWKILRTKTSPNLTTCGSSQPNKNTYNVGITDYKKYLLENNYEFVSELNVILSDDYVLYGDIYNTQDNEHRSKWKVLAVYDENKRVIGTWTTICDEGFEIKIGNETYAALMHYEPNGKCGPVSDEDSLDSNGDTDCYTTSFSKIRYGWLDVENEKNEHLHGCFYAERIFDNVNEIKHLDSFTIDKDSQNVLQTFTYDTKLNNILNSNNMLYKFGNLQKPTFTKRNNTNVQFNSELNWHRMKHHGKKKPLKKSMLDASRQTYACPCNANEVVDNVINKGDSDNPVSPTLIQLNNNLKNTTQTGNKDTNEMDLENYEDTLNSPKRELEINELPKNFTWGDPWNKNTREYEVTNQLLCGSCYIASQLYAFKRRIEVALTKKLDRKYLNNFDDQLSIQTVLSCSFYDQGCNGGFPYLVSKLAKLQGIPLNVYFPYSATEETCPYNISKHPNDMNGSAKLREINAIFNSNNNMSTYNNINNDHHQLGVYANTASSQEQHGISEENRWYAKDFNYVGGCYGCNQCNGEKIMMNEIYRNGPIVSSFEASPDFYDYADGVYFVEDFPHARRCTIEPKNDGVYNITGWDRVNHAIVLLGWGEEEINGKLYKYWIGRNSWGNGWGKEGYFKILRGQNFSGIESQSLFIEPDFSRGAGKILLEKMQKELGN

The assay addresses DPAP1 (Plasmodium falciparum, UniProt Q8IIJ9). The assay is described as follows: primary screen, percent inhibition; read by cleavage of a fluorogenic dipeptide substrate; higher = more effect of the substance. Also on record: species or system P. falciparum D10 trophozoite lysates; single well.
Take `CCCn1c(=N)c(S(=O)(=O)c2ccc(C)cc2)cc2c(=O)n3ccccc3nc21`: the “% Inhibition @ 10 uM” value turned out to be 3.99%. For `COc1cccc(CN2CCN(Cc3cccc(C)c3)CC2)c1OC`, the “% Inhibition @ 10 uM” value is -4.16%. The figure for `Cc1cc(C)c(C#N)c(Cl)n1` is 1.27%; for `CCc1ccc(C2C3=C(O)CCCC3=NC(C)=C2C(=O)Nc2ccc(F)cc2)cc1` (stereo not shown) it is 4.11%.

Consider `CN(C)c1ccc(/C=C(\C#N)c2nc(-c3ccc(-c4ccccc4)cc3)cs2)cc1`, for which the “% Inhibition @ 10 uM” value came to 5.77%. Take `CCS(=O)(=O)c1nc(S(=O)(=O)c2ccc(Cl)cc2)c(N2CCOCC2)s1`: the “% Inhibition @ 10 uM” value was -2.25%. As to `N#Cc1c(C(F)(F)F)cc(-c2ccccc2)nc1SCc1nc(N)nc(N2CCOCC2)n1`, the “% Inhibition @ 10 uM” value was found to be 5.18%. The figure for `O=C1C2C=COC2C2c3ccccc3CCC2N1Cc1ccccc1` (stereo not shown) is 0.727%; for `O=C(NCC1(c2ccccc2)CCCC1)c1noc2c1COc1ccccc1-2` it is 47.2%. The figure for `CC(=O)N1CCN(C2CCc3ccccc3C2)CC1` (stereo not shown) is 0.217%; for `Fc1ccccc1CSCc1nc2ccccc2[nH]1` it is -4.6%; for `Nc1nc(S)nc2sc3c(c12)CCN(Cc1ccccc1)C3` it is 54.1%. Then `CCCCNc1cc(O)c(CC(=O)Nc2ccccc2)c2cc(OC)c(OC)cc12`, with 25.7%. On to `O=C1/C(=C/c2ccc3nccnc3c2)CN(Cc2ccccc2)C/C1=C\c1ccc2nccnc2c1`, for which the “% Inhibition @ 10 uM” value was determined as 6.89%. For `Cc1ccc(NC(=O)C(C)Oc2ccccc2C)c(C)c1` (stereo not shown), the “% Inhibition @ 10 uM” value is recorded as 6.79%. The figure for `COc1ccc(C2=N/C(=C\C=C\c3ccccc3)C(=O)O2)cc1` is 7.01%. Then `O=C(CCc1nnc2n(CCc3ccccc3)c(=O)c3ccccc3n12)N1CCOCC1`, with 0.981%; and `CCOc1cc(C2c3c(-c4ccccc4O)n[nH]c3C(=O)N2Cc2ccco2)ccc1O` (stereo not shown), with 52.6%; and `O=C(NCc1ccc2c(c1)OCO2)c1noc2c1COc1ccccc1-2`, with 73.5%. Take `CCc1nnc(NC(=O)CSc2nc(-c3cccs3)cc(C(F)(F)F)c2C#N)s1`: the “% Inhibition @ 10 uM” value came to 9.42%. Then `COc1ccccc1CNC(=O)Cn1nc(C)n2c(cc3c(OC)cccc32)c1=O`, with -3.47%; and `CCC1(C)Cc2c(sc3nc(SCC(=O)c4ccccc4)nc(N)c23)CO1` (stereo not shown), with 0.992%. The figure for `c1ccc(C2CCC(NCc3ccncc3)CC2)cc1` (stereo not shown) is 97.8%; for `CN(c1ccc(C(=O)Nc2ccc(F)cc2)cc1)S(=O)(=O)c1ccccc1` it is -7.56%; for `Cc1ccc(C2CC(=O)N3CN(CCC(C)C)CSC3=C2C#N)cc1` (stereo not shown) it is 43.8%. The figure for `O=C(NCC1CCCO1)c1noc2c1CSc1ccccc1-2` (stereo not shown) is 19.3%. Turning to `O=c1c2c3c(sc2[nH]c(=S)n1Cc1ccccc1)CCCC3`, the “% Inhibition @ 10 uM” value is recorded as 3.06%. With `CN1CSC2=C(C#N)C(c3ccc(Br)cc3)CC(=O)N2C1` (stereo not shown), the “% Inhibition @ 10 uM” value is on record as 43.4%. As to `Cc1sc2[nH]c(=S)n(-c3ccc(Cl)cc3)c(=O)c2c1C`, the “% Inhibition @ 10 uM” value came out at 51.2%. Then `Cc1nnc2c(NCc3ccco3)nc3ccc(C(=O)c4ccccc4)cc3n12`, with -6.09%. Then `N=C1S/C(=C\c2c[nH]nc2-c2ccccc2)C(=O)N1c1nccs1`, with 11.2%; and `CCOC(=O)C1=CN(C)C=C(C(=O)OCC)C1c1ccc(C(C)C)cc1`, with -1.48%. Then `Cn1cc(CC(=O)NCc2ccccn2)c2ccccc21`, with 87.4%; and `CC(C)OCCCNC(=O)c1nn(C)c2c1COc1ccccc1-2`, with -1.72%; and `N#CC1=C2SCN(Cc3ccccc3)CN2C(=O)CC1c1cccc2ccccc12` (stereo not shown), with 51.5%.

On to `Oc1ncnc2sc3c(c12)CCN(Cc1ccccc1)C3`, for which the “% Inhibition @ 10 uM” value is 6.74%. Take `Cc1ccccc1C1CC(=O)N2CN(Cc3ccccc3)CSC2=C1C#N` (stereo not shown): the “% Inhibition @ 10 uM” value is 31.2%. The figure for `CCCCN(CC)C(=O)c1cc2cc3cc(OC)ccc3nc2s1` is -1.55%. Then `Cc1cc(C)c2oc(C(=O)Nc3nnc(C(C)C)s3)cc(=O)c2c1`, with 53.6%; and `CCCCn1c2ccccc2c2nnc(S)nc21`, with 36.5%; and `CN(Cc1ccccc1)C(=O)c1noc2c1COc1ccccc1-2`, with 7.85%. Then `CCCCCCc1c(O)nc(S)nc1O`, with 22.8%.

For `CCN(C(=O)c1ccco1)c1nc(-c2ccccc2)cs1`, the “% Inhibition @ 10 uM” value is listed as 72.9%. Then `Cc1cc(C)c2nc(N3CCCC(C(=O)N4CCCCCC4)C3)sc2c1` (stereo not shown), with 1.8%. Then `CCc1nc(SCc2cccnc2)c(C#N)c(C(F)(F)F)c1C`, with 0.775%; and `COc1ccccc1CNC(=O)[C@H](CCSC)N1Cc2ccccc2C1=O`, with 2.93%. Then `N#Cc1c(S)nc2c(c1-c1ccncc1)CCCC2`, with 30.8%; and `CCOC(=O)c1sc2nc(N3CCOCC3)c3c(c2c1N)CCCC3`, with -2.87%; and `CN1CCN(S(=O)(=O)c2ccccc2)CC1`, with -0.127%. Regarding `CC1C(C#N)=C(N)SC(N)=C1C#N`, the “% Inhibition @ 10 uM” value is listed as 67.5%. On to `CCCOc1ccc(CN(C(=O)c2nc(SC)ncc2Cl)C2CCS(=O)(=O)C2)cc1` (stereo not shown), for which the “% Inhibition @ 10 uM” value turned out to be -4.64%. Then `COc1ccc(S(=O)(=O)N2CCSC2c2ccc(C)cc2)cc1` (stereo not shown), with -3.45%; and `CSc1nc(N)c2c3c(sc2n1)CN(Cc1ccccc1)CC3`, with -1.66%. Then `COc1ccc(CN2CCN(c3cccc(C)c3C)CC2)cc1OC`, with 9.04%; and `Cc1ccc(-c2cc(C(=O)N3CCN(C(=O)c4ccco4)CC3)[nH]n2)c(C)c1`, with 2.62%. The figure for `N#Cc1c(C(F)(F)F)cc(-c2ccccc2)nc1S` is 73.6%; for `COc1ccc(NC(=O)C2=C(C)NC(=O)NC2c2ccc(Br)cc2)cc1` (stereo not shown) it is 57.9%.

`NS(=O)(=O)c1ccc(NC(=O)c2cccs2)cc1`: the “% Inhibition @ 10 uM” value was 7.24%. As to `COc1ccc(Cl)cc1C(=O)Nc1ccc(Br)c(C)n1`, the “% Inhibition @ 10 uM” value worked out at 70.4%. The figure for `NC(=O)/C=C/C(=O)Nc1ccccc1` is -3.13%; for `Cc1nc2c3ccccc3n3c(CCCC(=O)O)nnc3n2n1` it is -2.92%.

As to `COc1ccccc1S(=O)Cc1ccc(C(=O)NCCc2ccc(Cl)cc2)o1` (stereo not shown), the “% Inhibition @ 10 uM” value was -4.96%. Then `CN(C)CC1CSCCC1(O)c1ccccc1` (stereo not shown), with 85.1%.

For the molecule `N#CC1=C2SCN(Cc3ccccc3)CN2C(=O)CC1c1ccc(Cl)cc1` (stereo not shown), the “% Inhibition @ 10 uM” value is listed as 42.2%. Then `Cc1ccc(-c2cc(C(F)F)n3ncc(C(=O)n4c(C)nc5ccccc54)c3n2)cc1`, with 50%. Then `CCN1CCN(C(=O)C2CC(c3ccc(OC)cc3)=NO2)CC1` (stereo not shown), with 1.62%; and `O=C(O)c1cc(C(=O)O)cc(N2C(=O)c3ccc([N+](=O)[O-])cc3C2=O)c1`, with 1.64%.

Source of the values: article PMC6919601, “Identification of Plasmodium dipeptidyl aminopeptidase allosteric inhibitors by high throughput screening” (PLoS ONE, 2019).
